# From PubChem BioAssay (NCATS)
# Inconclusive results are not listed. Unmarked numbers belong to inactive results. Calls of active or inactive are those of the source. Calls follow the shape of the dose curve; as a rule, active = well fitted inhibition curve with a large enough effect; inconclusive = small, poorly fitted or top-dose-only effect; inactive = flat fitted curve, though single readings scatter.
# System: HaCat
# Assay: Cytotoxic Profiling of Annotated Libraries Using Quantitative High-Throughput Screening (AID 1296008); also: nearly all actives have a fitted effect of over 60% in size
# Settings: Five cell lines viability, CellTiter-Glo ATP luminescence, 48-72 h; max response: hits give low values
# In short: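 Cells exposed to compounds for 48 or 72 hr at 37 degrees Celsius. Viability read as ATP-coupled luminescence with CellTiter-Glo after 10 min at room temperature.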
# % is scaled to controls: 0 for no effect and ±100 for the full control effect; potency is read from the fitted curve at half-maximal effect.
SMILES,max response [%],Potency
CO[C@H]1C[C@@H]2CC[C@@H](C)[C@@](O)(O2)C(=O)C(=O)N2CCCC[C@H]2C(=O)O[C@H]([C@@H](C)C[C@@H]2CC[C@@H](O)[C@H](OC)C2)CC(=O)[C@H](C)/C=C(\C)[C@@H](O)[C@@H](OC)C(=O)[C@H](C)C[C@H](C)/C=C/C=C/C=C/1C,-8.22,–
COc1cc(/C=C2\CCCN([C@@H](C)c3ccc(F)cc3)C2=O)ccc1-n1cnc(C)c1,3.5,–
CN(c1ccc(NC(=O)Nc2ccccc2)cc1)S(=O)(=O)c1cnn(-c2ccc(F)cc2)c1,-33.8,–
CC(C)S(=O)(=O)NC[C@@H]1CC(c2ccc(N3CCCC3)c(F)c2)=NO1,-20.2,–
C=C1CC2OC(=O)C(COC)C2C(OC(=O)/C(C)=C\C)CC2(C)OC1=CC2=O (centres undefined),-10.4,–
NC(=O)c1cnc(N[C@@H]2CCCC[C@@H]2N)nc1Nc1cccc(-n2nccn2)c1,–,13.2 µM (active)
Oc1cccc(C2NC(=S)Nc3cccc(F)c32)c1 (centres undefined),–,6.51 µM (active)
C=C(C)C(=O)OC1CC(CO)CCC/C(CO)=C/C2OC(=O)C(=C)C21 (centres undefined),1.02,–
CC(C)C[C@H](C(=O)O)c1cc(-c2ccc(C(F)(F)F)cc2)cc(-c2ccc(C(F)(F)F)cc2)c1,1.64,–
Cc1ccc(C)c(-c2cc(C(F)(F)F)nn2-c2ccc(S(N)(=O)=O)cc2)c1,3.66,–
Nc1nc(Cl)nc2c1ncn2C1OC(CO)C(O)C1F (centres undefined),–,1.46 µM (active)
Cc1nc(NC(=O)N2CCC[C@H]2C(N)=O)sc1-c1ccnc(C(C)(C)C(F)(F)F)c1,–,3.66 µM (active)
Cc1cc(NC(=O)c2cccc(NC(=O)/C=C/CN(C)C)c2)ccc1Nc1nccc(-c2cccnc2)n1,–,8.2 µM (active)
COc1ccc(CN2CCN(C(=O)CCNC(=O)c3ccc(C(C)(C)C)cc3)CC2)cc1,3.77,–
CNC1CN(c2ccc3c(=O)c(C(=O)O)cn(-c4nccs4)c3n2)CC1OC (centres undefined),–,1.68 µM (active)
OC(c1ccc(-c2ccc(CN3CCN(Cc4ccncc4)CC3)cc2)c(F)c1)(C(F)(F)F)C(F)(F)F,-9.47,–
CCC(=C(c1ccc(OCCN2CCCC2)cc1)c1ccc(OCCN2CCCC2)cc1)c1ccccc1,-11,–
Cc1cc(-c2cnc(N)c3c(-c4ccc5scnc5c4)csc23)n(C)n1,-13.1,–
O=C(CN1C2=NCCN2c2ccccc21)c1ccc(-c2ccccc2)cc1,–,16.4 µM (active)
CC(C)(C)c1ccc(NC(=O)N2CCN(c3ncccc3Cl)CC2)cc1,4.52,–

SMILES,max response [%],Potency
COc1ccccc1S(=O)(=O)Nc1ccc2c(c1)CN(C)C(=O)N2,2.92,–
CN(C)CCCn1cc(C2=C(c3c[nH]c4ccccc34)C(=O)NC2=O)c2ccccc21,-0.893,–
Oc1ccc(-c2cnc3ccc(NCc4ccco4)nn23)cc1,–,7.31 µM (active)
CC(=O)N1CCN(CCOc2ccc(C3CCN(C4=Nn5c(nnc5C(F)(F)F)CC4)CC3)cc2)CC1,-1.46,–
CC1CCCC(O)CCC/C=C/c2cc(OS(=O)(=O)O)cc(O)c2C(=O)O1 (centres undefined),0.348,–
CN(C)CCN(Cc1ccccc1)C(=O)c1cc(-c2ccc(F)cc2)n2nc(C(C)(C)C)cc2n1,-107,–
NC(=O)c1cnc(N[C@@H]2CCCC[C@H]2N)nc1Nc1cccc(-n2nccn2)c1,–,18.4 µM (active)
CC(C)NC(=O)COc1cccc(-c2nc(Nc3ccc4[nH]ncc4c3)c3ccccc3n2)c1,-3.54,–
CC(C)(C)c1ccc(-c2nc3c(N4CCN(Cc5ccc6nccnc6c5)CC4)cccc3[nH]2)cc1,-27.9,–
COc1cc(OC)c(NC(=O)c2ccc(Cc3cc4c(cc3C)C(C)(C)CCC4(C)C)o2)c(OC)c1,3.56,–
Cc1nc(NC(=O)N2CCCC2C(N)=O)sc1-c1ccnc(C(C)(C)C(F)(F)F)c1 (centres undefined),–,2.31 µM (active)
COc1ccc2c(c1)C(C(=O)N(Cc1ccc(N(C)C)cc1)c1ccc(C(C)C)cc1)CCC2 (centres undefined),-43.6,–
COc1cc2c(Nc3cc(F)c(Cl)c(Cl)c3)ncnc2cc1OCC1CCCN(C)CCC1,–,0.082 µM (active)
N#CSc1cc(SC#N)c(N)nc1N,-25,–
CN(C)CC1CCn2c(c(C3=C(c4cn(C)c5ccccc45)C(=O)NC3=O)c3ccccc32)C1 (centres undefined),–,20.6 µM (active)
COc1ccc2nc(-c3cc(OC)c(OC)c(OC)c3)cc(C(=O)NCC(=O)Nc3ccc(C(C)=O)cc3)c2c1,-18,–
NCC1CCN(c2nccc(-c3ccc4ccccc4c3)n2)CC1,–,6.51 µM (active)
C[C@@H]1COCCN1c1cc(=O)n2c(n1)N(Cc1cncc(Cl)c1)[C@H](C(F)(F)F)CC2,-6.64,–
COc1ccc(CCc2nc3c(C)c(-c4c(C)noc4C)c(C)cc3n2CCN2CCOCC2)cc1,-20.3,–
